Measured values reported in PubChem BioAssay (Tox21).
“And” between values parts separate entries of the source, which are not always exact repeats. Equal values may be shown once. Results filed as inconclusive are left out. Where a structure was tested more than once in an assay, its records may differ in their call. The source made the active and inactive calls. Unless noted, calls come from the whole dose curve.

Columns and labels:
[1] = Nuclear factor erythroid 2-related factor 2/antioxidant responsive element (Nrf2/ARE) small molecule agonists: qHTS cell viability counter screen in human keratinocytes (AID 1919968; active = well fitted curve in the direction sought with a large enough effect in the repeat runs; an effect the other way counts as inactive or inconclusive; note: nearly all actives have a fitted effect of over 55% in size; note: potency is the fitted concentration of half-maximal effect)
Outline: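 Cytotoxicity was multiplexed with the Nrf2/ARE luciferase assay in the same wells. Stably transfected HaCaT keratinocytes were treated with test compounds for 23 h at 37 C. Cell viability was then measured by CellTiter-Fluor fluorescence.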

[2] = Nuclear factor erythroid 2-related factor 2/antioxidant responsive element (Nrf2/ARE) small molecule agonists: luciferase reporter gene qHTS assay in human keratinocytes (AID 1919969); note: nearly all actives have a fitted effect of over 35% in size; note: potency is the fitted concentration of half-maximal effect
[3] = biological target: Gonadotropin-releasing hormone receptor (Homo sapiens) (UniProt P30968); assay: Human gonadotropin-releasing hormone receptor (GnRHR) small molecule agonists, calcium flux assay in GnRHR-HEK293 cells (AID 1920063); note: nearly all actives have a fitted effect of over 35% in size; note: potency is the fitted concentration of half-maximal effect
Gonadotropin-releasing hormone receptor (Homo sapiens), sequence (P30968 whole entry, looked up): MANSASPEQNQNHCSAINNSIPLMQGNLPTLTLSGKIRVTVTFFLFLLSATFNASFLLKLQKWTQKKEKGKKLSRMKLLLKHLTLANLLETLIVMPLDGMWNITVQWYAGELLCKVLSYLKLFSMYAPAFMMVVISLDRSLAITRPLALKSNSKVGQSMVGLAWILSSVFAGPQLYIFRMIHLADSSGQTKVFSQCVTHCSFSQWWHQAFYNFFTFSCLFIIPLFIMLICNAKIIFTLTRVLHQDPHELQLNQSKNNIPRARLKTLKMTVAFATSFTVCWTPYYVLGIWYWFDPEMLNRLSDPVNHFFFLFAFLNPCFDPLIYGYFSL
Outline: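 Agonist activity was measured as intracellular calcium flux in HEK293 cells engineered to stably express human GnRHR. After dye loading for 1 hour at 37 C, compounds in DMSO were added and fluorescence was followed for 3 minutes.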

[4] = biological target: KiSS-1 receptor (Homo sapiens) (UniProt Q969F8); assay: Human kisspeptin (KISS1R) small molecule agonists, calcium flux assay in KISS1R-HEK293 cells (AID 1920064; active = well fitted curve in the direction sought with a large enough effect in the repeat runs; an effect the other way counts as inactive or inconclusive)
KiSS-1 receptor (Homo sapiens), sequence (Q969F8 whole entry, looked up): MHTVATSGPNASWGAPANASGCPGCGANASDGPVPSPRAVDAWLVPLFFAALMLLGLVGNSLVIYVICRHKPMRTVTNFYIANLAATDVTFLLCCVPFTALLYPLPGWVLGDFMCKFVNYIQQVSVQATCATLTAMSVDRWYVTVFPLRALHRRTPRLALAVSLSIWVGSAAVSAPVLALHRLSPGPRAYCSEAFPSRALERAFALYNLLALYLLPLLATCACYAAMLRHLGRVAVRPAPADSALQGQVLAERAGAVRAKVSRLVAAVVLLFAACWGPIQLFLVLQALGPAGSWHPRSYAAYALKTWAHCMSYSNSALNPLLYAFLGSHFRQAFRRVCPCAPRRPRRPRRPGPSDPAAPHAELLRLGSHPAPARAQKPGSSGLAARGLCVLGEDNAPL
Outline: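 Agonist activity is monitored as intracellular calcium rise in engineered HEK293 cells carrying human KISS1R. Cells are dye-loaded for 1 h at 37 C before compound addition, and fluorescence is recorded for 3 min.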

[5] = G protein-coupled receptor (GPCR) small molecule agonists, calcium flux assay: HEK293 wild type cell line counter screen (AID 1920065)
Outline: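 Seed cells, incubate 18 h (37 C, 5% CO2); add calcium dye, 1 h at 37 C; pin-transfer compounds, ATP control or DMSO; read fluorescence 480/540 nm each second for 3 min.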

[6] = p53 small molecule agonists, cell-based qHTS assay with human liver microsomes (AID 1963577);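 note: p53 response element beta-lactamase reporter cells with liver microsomes plus NADPH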
Outline: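 HLM-supplemented p53RE-bla reporter assay: 16 h compound exposure at 37 C, microsomes and NADPH each 0.5 mg/mL final, read by fluorescence intensity.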

[7] = p53 small molecule agonists, cell-based qHTS assay with rat liver microsomes (AID 1963578)
Outline: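 Quantitative HTS of the Tox21 10K library: p53RE-bla cells, rat liver microsomes plus NADPH at 0.5 mg/mL final each, 16 h at 37 C, beta-lactamase fluorescence detection.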

[8] = p53 small molecule agonists, cell-based qHTS assay with human liver microsomes: qHTS cell viability counter screen (AID 1963579); note: nearly all actives have a fitted effect of over 45% in size
Outline: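 Viability of p53RE-bla cells is measured as CellTiter-Glo luminescence following a 16 h, 37 C incubation with compound, liver microsomes from human donors and NADPH.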

[9] = p53 small molecule agonists, cell-based qHTS assay: qHTS cell viability counter screen (AID 1963581); note: nearly all actives have a fitted effect of over 45% in size; note: potency is the fitted concentration of half-maximal effect
Outline: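 Viability was counter-screened in parallel with the p53 agonist reporter by measuring intracellular ATP luminescence in the same HCT-116 p53RE-bla wells after 16 h compound treatment at 37 C.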

[10] = biological target: Muscarinic acetylcholine receptor M1 (Homo sapiens) (UniProt P11229); assay: Cholinergic receptor muscarinic 1 (CHRM1) small molecule antagonists, cell-based qHTS assay (AID 1963588); note: nearly all actives have a fitted effect of over 40% in size; note: potency is the fitted concentration of half-maximal effect
Muscarinic acetylcholine receptor M1 (Homo sapiens), sequence (P11229 whole entry, looked up): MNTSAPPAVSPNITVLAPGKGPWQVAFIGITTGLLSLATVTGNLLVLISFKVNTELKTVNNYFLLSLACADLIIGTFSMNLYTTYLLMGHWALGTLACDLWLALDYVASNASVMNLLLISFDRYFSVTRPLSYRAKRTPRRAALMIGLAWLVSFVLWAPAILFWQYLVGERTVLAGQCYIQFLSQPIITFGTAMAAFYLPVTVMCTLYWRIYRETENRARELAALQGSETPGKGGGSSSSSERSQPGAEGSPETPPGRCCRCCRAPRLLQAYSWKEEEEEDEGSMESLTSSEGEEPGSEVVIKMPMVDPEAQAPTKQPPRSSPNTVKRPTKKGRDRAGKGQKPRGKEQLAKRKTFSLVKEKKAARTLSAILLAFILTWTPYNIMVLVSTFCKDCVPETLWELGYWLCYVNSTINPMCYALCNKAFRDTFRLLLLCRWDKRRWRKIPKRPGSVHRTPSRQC
Outline: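 Compounds were tested at 15 concentrations in three independent runs. Dye-loaded CHRM1-CHO cells were exposed 5 min at room temperature before stimulation by acetylcholine added at 50nM. Intracellular calcium was read kinetically on FDSS for 3 min.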

[11] = biological target: Muscarinic acetylcholine receptor M1 (Homo sapiens) (UniProt P11229); assay: Cholinergic receptor muscarinic 1 (CHRM1) small molecule agonists, cell-based qHTS assay (AID 1963589); note: nearly all actives have a fitted effect of over 35% in size; note: potency is the fitted concentration of half-maximal effect
Outline: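 Cells were plated and incubated 18 h at 37 C/5% CO2, loaded with calcium dye for 1 h at 37 C, then treated with compounds in DMSO. Fluorescence was recorded kinetically at 1 sec intervals.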

[12] = biological target: Beta-2 adrenergic receptor (Homo sapiens) (UniProt P07550); assay: Adrenergic beta2 receptor (ADRB2) small molecule antagonists, cell-based qHTS assay (AID 1963592); note: series mostly up to about 92 µM; nearly all actives have a fitted effect of over 50% in size
Beta-2 adrenergic receptor (Homo sapiens), sequence (P07550 whole entry, looked up): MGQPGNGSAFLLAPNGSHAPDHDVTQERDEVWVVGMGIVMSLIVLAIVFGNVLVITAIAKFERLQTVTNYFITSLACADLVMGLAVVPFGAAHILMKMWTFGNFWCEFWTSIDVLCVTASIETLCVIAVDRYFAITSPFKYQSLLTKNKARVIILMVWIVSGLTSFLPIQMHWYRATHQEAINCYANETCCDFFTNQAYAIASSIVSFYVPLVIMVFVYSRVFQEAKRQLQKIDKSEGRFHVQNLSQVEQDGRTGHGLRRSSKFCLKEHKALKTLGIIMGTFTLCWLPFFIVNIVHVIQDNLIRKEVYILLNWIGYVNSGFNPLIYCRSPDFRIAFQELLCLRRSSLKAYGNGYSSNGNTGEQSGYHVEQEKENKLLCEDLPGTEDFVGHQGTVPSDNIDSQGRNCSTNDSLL
Outline: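 Assay format: CHO-ADRB2 cells, 18-20hr seeding at 37C/5% CO2, then compound plus 1nM isoproterenol agonist mix for 0.5hr RT. Homogeneous time-resolved fluorescence cAMP detection after 1hr, expressed as 665/615 nm ratio.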

[13] = biological target: D(2) dopamine receptor (Homo sapiens) (UniProt P14416); assay: Dopamine D2 receptor (DRD2) small molecule agonists, cell-based qHTS assay (AID 1963594); note: nearly all actives have a fitted effect of over 35% in size
D(2) dopamine receptor (Homo sapiens), sequence (P14416 whole entry, looked up): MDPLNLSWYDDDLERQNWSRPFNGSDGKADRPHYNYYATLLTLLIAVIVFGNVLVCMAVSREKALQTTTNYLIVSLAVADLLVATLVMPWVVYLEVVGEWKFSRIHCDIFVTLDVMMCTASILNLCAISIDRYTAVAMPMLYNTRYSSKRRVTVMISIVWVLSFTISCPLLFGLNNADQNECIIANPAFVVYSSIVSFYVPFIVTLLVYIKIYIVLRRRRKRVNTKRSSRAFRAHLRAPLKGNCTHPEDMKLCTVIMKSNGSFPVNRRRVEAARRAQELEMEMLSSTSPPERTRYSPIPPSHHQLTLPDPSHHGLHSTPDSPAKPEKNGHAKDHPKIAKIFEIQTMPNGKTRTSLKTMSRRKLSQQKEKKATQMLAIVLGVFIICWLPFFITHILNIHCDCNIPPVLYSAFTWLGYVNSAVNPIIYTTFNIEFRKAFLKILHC
Outline: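 HEK293 cells stably expressing human DRD2, pre-treated with PDE inhibitor Ro20-1724 (0.1 mM final) and compound 10 min at room temperature, then stimulated with NKH477 (200nM […]) for 30 min. cAMP read by HTRF (665/620 nm).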

[14] = biological target: D(2) dopamine receptor (Homo sapiens) (UniProt P14416); assay: Dopamine D2 receptor (DRD2) small molecule antagonists, cell-based qHTS assay (AID 1963595; active = well fitted inhibition curve with a large enough effect in the signal ratio in the repeat runs, with a control signal flat; the % refers to the signal ratio)
Outline: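 HTRF cAMP read-out at 665 and 620 nm emission (340 nm excitation). Antagonist mode: compounds were tested against 12 nM quinpirole in DRD2-HEK293 cells, with 200 nM NKH477 raising cAMP and 0.1 mM Ro20-1724 blocking its breakdown.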

[15] = biological target: 5-hydroxytryptamine receptor 2A (Homo sapiens) (UniProt P28223); assay: 5-hydroxytryptamine receptor 2A (HTR2A) small molecule agonists, cell-based qHTS assay (AID 1963587); note: nearly all actives have a fitted effect of over 30% in size; note: potency is the fitted concentration of half-maximal effect
5-hydroxytryptamine receptor 2A (Homo sapiens), sequence (P28223 whole entry, looked up): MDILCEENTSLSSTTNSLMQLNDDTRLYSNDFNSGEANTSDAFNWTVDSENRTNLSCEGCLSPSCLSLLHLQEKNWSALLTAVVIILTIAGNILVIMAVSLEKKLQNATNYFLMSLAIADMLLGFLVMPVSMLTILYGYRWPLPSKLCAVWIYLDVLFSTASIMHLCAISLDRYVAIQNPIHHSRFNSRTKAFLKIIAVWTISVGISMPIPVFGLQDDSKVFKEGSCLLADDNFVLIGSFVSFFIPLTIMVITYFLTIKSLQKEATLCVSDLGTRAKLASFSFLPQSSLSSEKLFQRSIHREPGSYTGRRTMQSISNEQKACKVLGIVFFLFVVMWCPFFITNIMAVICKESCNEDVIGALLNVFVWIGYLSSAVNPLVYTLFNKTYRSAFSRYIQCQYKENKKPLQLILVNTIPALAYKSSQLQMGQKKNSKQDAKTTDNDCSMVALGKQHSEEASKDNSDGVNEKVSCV
Outline: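 CHO cells stably expressing human HTR2A, plated 18 h, loaded with calcium dye 1 h at 37 C. Agonist mode: compounds added and intracellular calcium fluorescence recorded kinetically for 2 min at 1 sec intervals.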

[16] = p53 small molecule agonists, cell-based qHTS assay (AID 1963582; active = well fitted activation curve with a large enough effect in the signal ratio in the repeat runs, not every such curve was filed as active; the % refers to the signal ratio)
Outline: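 Cells carrying a p53-responsive bla reporter are treated with test compounds for 16 h at 37 C; beta-lactamase activity is then detected with LiveBLAzer B/G FRET substrate after 2 h at room temperature.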

[17] = biological target: 5-hydroxytryptamine receptor 2A (Homo sapiens) (UniProt P28223); assay: 5-hydroxytryptamine receptor 2A (HTR2A) small molecule antagonists, cell-based qHTS assay (AID 1963586); note: nearly all actives have a fitted effect of over 45% in size
Outline: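 CHO cells stably expressing human HTR2A were plated for 18 h at 37 C, then loaded with calcium dye for 1 h. Compounds were preincubated 5 min at room temperature before DOI (4 nM solution) was added. Kinetic fluorescence was read for 3 min.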

[18] = cAMP Responsive Elements (CRE) small molecule agonists, cell-based qHTS assay (AID 1963590)
Outline: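 Cells carrying a CRE-driven beta-lactamase reporter (HEK 293T) are seeded, incubated overnight (18 h), and treated with test compounds for 3 h at 37 C; reporter activity is then detected with a FRET substrate after 2 h at room temperature.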

[19] = cAMP Responsive Elements (CRE) small molecule antagonists, cell-based qHTS assay (AID 1963591; active = well fitted inhibition curve with a large enough effect in the signal ratio in the repeat runs, not every such curve was filed as active; the % refers to the signal ratio; note: potency is the fitted concentration of half-maximal effect)
Outline: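 Cells (CRE-bla HEK 293T, DMEM with 10% dialyzed FBS and 25 mM HEPES) are seeded and incubated 18 h. Compounds are added with NKH477 agonist at 0.25 uM final for 3 h, then FRET substrate for 2 h.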

[20] = p53 small molecule agonists, cell-based qHTS assay with rat liver microsomes: qHTS cell viability counter screen (AID 1963580); note: nearly all actives have a fitted effect of over 45% in size
Outline: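 Cytotoxicity counter screen: intracellular ATP measured by CellTiter-Glo luminescence in the same wells as the beta-lactamase reporter read, on HCT-116 p53RE-bla cells exposed 16 h at 37 C to compounds with rat liver microsomes and NADPH, each 0.5 mg/mL final.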

Measured: Potency

Cc1cc(Cl)ccc1OCCCC(=O)O
not listed: [15] | [16] | [17] | [18] | [19] | [20]
inactive: all other assays above

O=c1oc2ccccc2c(O)c1C(CC(O)c1ccc(-c2ccc(Br)cc2)cc1)c1ccccc1 (stereo not drawn)
active: [9] 19.3 µM | [10] 25.1 µM
not listed: [16] | [17] | [18] | [19] | [20]
inactive: all other assays above

COC(=O)c1ccc(CBr)cc1
active: [2] 6.19 µM
not listed: [13] | [20]
inactive: all other assays above

C=CCc1cc(OC)c2c(c1)OCO2
not listed: [20]
inactive: all other assays above

O=C1c2ccccc2C(=O)N1SC(Cl)(Cl)Cl
active: [1] 24 µM | [2] 15.1 µM and 7.7 µM | [3] 38.9 µM | [15] 54.2 µM and 43.6 µM | [11] 49 µM
not listed: [10] | [16] | [17] | [19] | [20]
inactive: all other assays above

N[C@@H](Cc1ccc(N(CCCl)CCCl)cc1)C(=O)O
inactive: [1] | [2] | [3] | [4] | [5] | [6] | [7] | [8] | [19] | [13] | [14]

CCC[N+](=O)[O-]
2.68 µM (active) and inactive: [1]
not listed: [20]
inactive: all other assays above

Brc1ccc(Oc2cc(Br)c(Br)cc2Br)c(Br)c1
active: [2] 12.3 µM
not listed: [8]
inactive: all other assays above

CCNc1nc(NCC)nc(SC)n1
not listed: [12] | [16] | [20]
inactive: all other assays above

CCCCCCCCCc1ccc(O)cc1
active: [1] 27.6 µM
not listed: [10] | [11] | [13] | [14] | [15] | [17] | [20]
inactive: all other assays above

CCCCOCCOP(=O)(OCCOCCCC)OCCOCCCC
not listed: [7]
inactive: all other assays above

O=C(O)c1nc(Cl)ccc1Cl
not listed: [7] | [13] | [18] | [19]
inactive: all other assays above

C(CCOCC1CO1)COCC1CO1 (stereo not drawn)
active: [2] 30.2 µM
not listed: [7] | [14]
inactive: all other assays above

O=NN(c1ccccc1)c1ccccc1
not listed: [7] | [18]
inactive: all other assays above

Clc1ccc(COC(Cn2ccnc2)c2ccc(Cl)cc2Cl)cc1 (stereo not drawn)
active: [1] 45.3 µM and 27.2 µM and 13.3 µM | [2] 22.7 µM and 13.3 µM | [19] 50.8 µM
inactive: [3] | [4] | [5] | [6] | [7] | [20] | [18] | [12] | [13]
